{
  "source": "PubChem BioAssay",
  "note": "The source made the active and inactive calls. How the calls were made is not given here.",
  "data": [
    {"test_system": "Aerobactin synthetase IucA (Klebsiella pneumoniae, hypervirulent)", "assay": "IucA enzyme inhibition, biochemical, LOPAC library, absorbance readout (AID 1346212);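 further: 100% = no compound wells and 0% = no enzyme wells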", "conditions": "IucA enzyme assay, absorbance (OD) readout; active compounds read low;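 tested at 8 µM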", "values": [
      {"smiles": "CC1(C)CCC=[N+]1[O-]", "remaining activity": "120% (inactive)"},
      {"smiles": "[N-]=[N+]=Nc1ccc(C(=O)CSC[C@H](NC(=O)CC[C@H](N)C(=O)O)C(=O)NCC(=O)O)cc1", "remaining activity": "116% (inactive)"},
      {"smiles": "N[C@@H](Cc1c[nH]c2ccccc12)C(=O)O", "remaining activity": "91.3% (inactive)"},
      {"smiles": "NC(=O)c1cc[n+](CC2=C(C(=O)O)N3C(=O)[C@@H](NC(=O)[C@@H](c4ccccc4)S(=O)(=O)[O-])[C@H]3SC2)cc1", "remaining activity": "107% (inactive)"},
      {"smiles": "CC[N+](CC)(CC)CCOc1ccc(/C=C/c2ccccc2)cc1", "remaining activity": "118% (inactive)"},
      {"smiles": "Clc1nccc2c1ccc1ccccc12", "remaining activity": "109% (inactive)"},
      {"smiles": "CN1[C@@H]2CC[C@H]1CC(OC(=O)C(CO)c1ccccc1)C2", "note": "(some centres not stated)", "remaining activity": "95% (inactive)"},
      {"smiles": "c1cnc2c(c1)ccc1cccnc12", "remaining activity": "101% (inactive)"},
      {"smiles": "C#CCn1c(=O)c2c(ncn2C)n(C)c1=O", "remaining activity": "109% (inactive)"},
      {"smiles": "Nc1c(C(=O)Nc2nnc(-c3ccccc3)s2)sc2nc3c(cc12)CCCCC3", "remaining activity": "109% (inactive)"},
      {"smiles": "Cn1cc(C2=C(c3ccc(Cl)cc3Cl)C(=O)NC2=O)c2ccccc21", "remaining activity": "116% (inactive)"},
      {"smiles": "CNCCC(Oc1ccccc1OC)c1ccccc1", "note": "(configuration not stated)", "remaining activity": "104% (inactive)"},
      {"smiles": "Nc1ncnc2c1nc(Sc1ccc(Cl)cc1)n2C1OC2COP(=O)(O)O[C@@H]2[C@@H]1O", "note": "(some centres not stated)", "remaining activity": "108% (inactive)"},
      {"smiles": "CCC(NC(C)C)C(O)c1ccc(O)c(O)c1", "note": "(configuration not stated)", "remaining activity": "102% (inactive)"},
      {"smiles": "NCCCCNCCCN", "remaining activity": "107% (inactive)"},
      {"smiles": "CN1CC(=O)NC1=NC(=O)Nc1cccc(Cl)c1", "remaining activity": "98.9% (inactive)"},
      {"smiles": "CCCn1cnc2c1c(=O)n(CCCCC(C)=O)c(=O)n2C", "remaining activity": "93.8% (inactive)"}
    ]}
  ]
}
